In the library only some 3.2% were active in any assay of this set; here they are far more common.
CDK5 p35 inh – inhibitors of human CDK5/p35 kinase, primary screen, biochemical, single concentration | Cyclin-dependent kinase 5 (Homo sapiens) + Cyclin-dependent kinase 5 activator 1 (Homo … | Recombinant CDK5/p35, ADP-Glo luminescence, 60 min | inhibition, % at 10 µM | 330,000 compounds, 0.01% hits | AID 488839, 2010;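 active means highest replicate inhibition of at least 50% and at least 75% of replicates reaching 50%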
esBAF inh – Bmi1 luciferase reporter increase in mESCs, primary screen, esBAF inhibitor project, mouse ES cells, Bmi1 luciferase knock-in, single point; reporter increase, % at 12.5 µM; 24 h; 100% = twice the neutral-well signal; 350,000 compounds, 2% hits; in the data active means activation above about 40%;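 further: a rise in the Bmi1 reporter signal indicates esBAF inhibition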
Rtt109 Vps75 – inhibitors of C. albicans Rtt109/Vps75 HAT, primary screen, biochemical, ThioGlo CoA-SH fluorescence, plate reader; Histone acetyltransferase RTT109 (Candida albicans (strain SC5314 / ATCC MYA-2876)), …; purified Rtt109/Vps75, 4 h; inhibition, % at 34.9 µM; 330,000 compounds, 0.16% hits;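 active means inhibition of at least 50% in every replicate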
DYRK1A inh – rat Dyrk1A kinase inhibitors, primary screen, biochemical, single point, plate reader. Dual specificity tyrosine-phosphorylation-regulated kinase 1A (Rattus norvegicus), Q63470. ADP-Glo luminescence, NFATc1 peptide. inhibition, % at 12.5 µM. 310,000 compounds, 0.43% hits. AID 504441, 2011; in the data active means inhibition above about 50%
SMARCA2 activ – SMARCA2 (BRM) function activators, primary screen, cell-based, luminescence, high throughput. MG213 cells, MMTV-luciferase reporter, dexamethasone, overnight. activation, % at 9.1 µM. 370,000 compounds, 1% hits. AID 652017, 2013; in the data active means activation above about 7.8%
dFosB act – activators of delta FosB homodimer, primary screen, biochemical, fluorescence polarization, TAMRA-CDK5 oligo, single point | purified delta FosB; percent of positive-control signal above neutral wells | activation, % at 25 µM | AID 493131, 2011 | 340,000 compounds, 0.99% hits | Protein FosB (Mus musculus), P13346;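 active means mean activation above about 17%, with every replicate also reaching it, limit read from the data, passing the limit was not always enough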
Target sequence (P13346 whole entry, looked up): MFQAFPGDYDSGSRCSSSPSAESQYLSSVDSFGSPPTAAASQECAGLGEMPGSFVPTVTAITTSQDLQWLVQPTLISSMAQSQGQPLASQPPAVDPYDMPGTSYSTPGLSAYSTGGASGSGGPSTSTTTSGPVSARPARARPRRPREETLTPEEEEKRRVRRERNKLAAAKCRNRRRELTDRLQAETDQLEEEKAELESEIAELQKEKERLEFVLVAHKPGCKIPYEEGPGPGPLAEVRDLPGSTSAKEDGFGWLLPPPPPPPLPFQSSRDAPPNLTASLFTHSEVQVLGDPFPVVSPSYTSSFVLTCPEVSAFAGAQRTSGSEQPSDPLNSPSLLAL
SMARCA2 act conf – SMARCA2 (BRM) function activators, confirmation, cell-based, luminescence, triplicate | shares compounds with SMARCA2 activ | MG213 cells, MMTV-luciferase with dexamethasone, overnight; MG213 cells expressing E1A, Rb sequestered; DMSO wells 0%, reference activator 100% | activation, % at 9.1 µM | AID 652260, 2013 | 3,500 compounds, 30% hits;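 active means activation above its plate's cutoff, the mean activation of tested wells plus 3 SD, cut at about 7.9% in these data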
VP16 Luc act – GAL4-VP16 luciferase reporter activation, counter-screen for SMARCA2 (BRM) activator project, cell-based, pG5luc, luminescence, high throughput; 3,500 compounds, 41% hits; HEK293 GAL4-VP16 pG5luc reporter; scaled: DMSO wells 0%, SAHA wells 100%; shares compounds with SMARCA2 activ; activation, % at 9.1 µM; AID 686939, 2013;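 active means activation above the solvent-only control well mean plus 3 SD, averaged across control plates, cut at about 5.2% in these data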
Hits are given with their value; – = inactive; ? = inconclusive; · = not tested or not shown.

SMILES | CDK5 p35 inh | esBAF inh | Rtt109 Vps75 | DYRK1A inh | SMARCA2 activ | dFosB act | SMARCA2 act conf | VP16 Luc act
COC(=O)c1cc2sccc2n1Cc1nc(-c2cccc(Cl)c2)oc1C | – | – | – | – | – | – | · | ·
Cc1cc(Cl)c2oc(C(=O)NCCC3CCCCO3)c(C)c2c1 (configuration not stated) | – | ? | – | – | 8.9 | – | – | –
Cc1ccc(CCNC(=O)CCCn2nc(C)c3c(C)n(-c4ccc(C)cc4)nc3c2=O)cc1 | · | – | – | · | – | – | · | ·
CN1c2ccc(-c3ccc(F)cc3)cc2[C@H]2[C@H](CCN2S(=O)(=O)c2cccc(F)c2)[C@@H]1CO | · | – | · | · | · | · | · | ·
COc1ccc(-n2nc3cc(C)c(NC(C)=O)cc3n2)cc1 | – | – | – | – | 8.1 | – | – | 8.9
C[C@@H]1CN([C@@H](C)CO)C(=O)c2cc(NS(=O)(=O)c3cccs3)ccc2O[C@@H](C)CCCCO[C@H]1CN(C)C(=O)CCCN(C)C | · | – | · | · | · | · | · | ·
COC(=O)c1ccccc1NC(=O)N1CCc2ccc(NC(=O)c3ccccn3)cc2C1 | – | ? | – | – | 8.1 | – | – | 7.5
Cn1c(Nc2ccccc2)nc2ccccc21 | – | – | – | – | – | – | · | ·
COc1ccc(-c2ccc3n(c2=O)C[C@@H]2[C@@H](CO)[C@H](C(=O)N4CCN(C)CC4)N[C@H]32)cc1 | · | – | · | · | · | · | · | ·
O=[N+]([O-])c1cccnc1Oc1ccccc1F | – | – | – | – | 9.6 | – | – | –
CCN1CCc2c(sc(NC(=S)NC(=O)c3ccco3)c2C(N)=O)C1 | · | · | · | · | 9.8 | · | – | –
Cc1ccc(Cc2c(-c3ccccc3)nc3c(C)cc(Br)cn23)cc1 | · | · | · | · | – | · | · | ·
O=c1c2sc(-c3ccccc3)cc2nc2n1CCC2 | – | · | – | – | 9.9 | – | – | –
COc1ccc(NC(=O)c2onc(C)c2Cl)cc1 | – | 45.9 | – | – | 10.4 | – | – | 7.0
COc1ccc(/C=C/c2nc(S(=O)(=O)c3ccccc3)c(N(C)C)o2)cc1 | – | – | – | – | 9.6 | – | – | –
O=C(c1ccccn1)N1C[C@H]2[C@@H](c3ccccc31)[C@@H](CO)N2C(=O)Nc1ccccc1F | · | – | · | · | · | · | · | ·
CN(C)C(=O)CCc1ccc2c3c([nH]c2c1)[C@]1(CCC2CCCC2)[C@@H](C(=O)N2CCOCC2)C[C@H](CC(=O)NCCc2ccccn2)C(=O)N1CC3 | – | – | – | · | 8.0 | – | – | –
O=C(CSc1ccc(-c2cccnc2)nn1)Nc1ccccc1F | – | – | – | – | – | – | · | ·
COCCn1c(=O)[nH]c2cc(C(=O)Nc3nnc(C)s3)ccc21 | – | – | – | – | 8.2 | – | – | –
C[C@@H]1CCCCO[C@@H](CN(C)C(=O)c2ccccc2)[C@H](C)CN([C@@H](C)CO)C(=O)c2cc(NS(=O)(=O)c3ccccc3)ccc2O1 | · | – | · | · | · | · | · | ·
Clc1ccc2oc(-c3ccccc3)cc(=NCCCN3CCOCC3)c2c1 | – | · | – | – | 16.7 | – | 14.5 | 5.6
Cc1nn2cc(-c3ccc(-c4ccccc4)cc3)nc2s1 | – | – | – | – | – | – | · | ·
Cc1ccc(CCNC(=O)CCS(=O)(=O)c2cc3c(cc2C)NC(=O)CO3)cc1 | – | – | – | – | 12 | – | – | –
COc1ccc(S(=O)(=O)Nc2cccc(SC)c2)cc1C(=O)N1CCOCC1 | – | – | – | – | 9.6 | – | – | –
CN(C)C(=O)c1cccc(-c2cccc(-c3nc(C(=O)N4CCOCC4)cc4c3[C@@H](CCO)N([S@](=O)C(C)(C)C)C4)c2)c1 | · | – | · | · | · | · | · | ·
